Experimental findings from PubChem BioAssay are described below.

A short description of experiment [1]: antimalarial activity against Dd2 strain (AID 2302;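 active = growth inhibition above 50% at the single 2 µM test dose, taken to imply half-maximal potency below 2 µM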;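 also: 0% = DMSO untreated growth and 100% = chloroquine plus artemisinin killed control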). The settings on record: P. falciparum Dd2 in RBCs, LDH growth readout, 72 h; at 2 µM; stronger effect = higher value.
Experiment [2] can be described thus: HepG2 cytotoxicity, primary screen, cytotoxicity control for P. falciparum antimalarial project, cell-based, ATP luminescence (AID 2303;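 active = inhibition above 50%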;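 also: 0% = DMSO wells and 100% = digitonin-killed cells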). The settings on record: HepG2 viability, 24-48 h, at 10 µM, stronger effect = higher value.
For experiment [3], the target named is L-lactate dehydrogenase (Plasmodium falciparum (isolate CDC / Honduras)) (UniProt Q27743). As to the kind of experiment: PfLDH activity inhibition – cell lysate, 3D7 strain, counter-screen for P. falciparum growth inhibition project (AID 2304).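 Also: 0% = vehicle and 100% = reference inhibitor.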 The conditions noted are these: P. falciparum 3D7 crude extract, LDH APAD/NBT absorbance; at 2 µM; stronger effect = higher value. In general terms: A counterscreen serves to expose hits that act by an unwanted route or on another target.

A short description of experiment [4]: inhibition of 3D7 malaria parasite growth – strain 3D7 (AID 2306).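 Also: 0% = DMSO wells and 100% = chloroquine plus artemisinin control wells.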 The conditions noted are these: P. falciparum 3D7 erythrocytic growth, LDH absorbance, 72 h; at 2 µM; stronger effect = higher value.
For experiment [5], the target named is Protein kinase 7 (PK7), Plasmodium falciparum 3D7 (PF3D7_0213400) (UniProt Q7YTF7). As to the kind of experiment: inhibition of Plasmodium PK7 catalytic activity – biochemical, TCAMS antimalarial set, Kinase-Glo luminescence (AID 1159587). The settings on record: recombinant PfPK7, Kinase-Glo ATP depletion luminescence. On the technique in general: Kinase-Glo measures the ATP left after a reaction by luminescence.

The target in experiment [6] is Calcium-dependent protein kinase 4 (Plasmodium falciparum (isolate 3D7)) (UniProt Q8IBS5). Kind of experiment: PfCDPK4 kinase inhibitors, biochemical, TCAMS library (AID 1159588; cut-off not given, nearly all actives have IC50 up to about 0.91 µM). The settings on record: recombinant PfCDPK4, Kinase-Glo ATP depletion luminescence.
For experiment [7], the target named is Plasmodium falciparum protein kinase 6 (PK6, PF3D7_1337100) (UniProt Q8IDW1). As to the kind of experiment: PfPK6 kinase inhibitors, biochemical, TCAMS library (AID 1159586). The conditions noted are these: recombinant PfPK6, Kinase-Glo ATP depletion luminescence.
The nature of experiment [8]: growth inhibition of DIPG glioma cells, dose response, cell-based, SU-DIPG-XVII, MIPE5.0, CellTiter-Glo, qHTS (AID 1347060; cut-off not given, nearly all actives have AC50 up to about 26 µM;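 also: cells exposed to compound for 48 hours before viability readout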). The settings on record: SU-DIPG-XVII viability, CellTiter-Glo ATP luminescence.
Experiment [9] is described as follows: growth inhibition of DIPG glioma cells, dose response, cell-based, JHH-DIPG-1, MIPE4.0, CellTiter-Glo, qHTS (AID 1347062; cut-off not given, nearly all actives have AC50 up to about 27 µM;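 also: cells exposed to compound for two days before readout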). The settings on record: JHH-DIPG-1 viability, CellTiter-Glo ATP luminescence.
The nature of experiment [10]: growth inhibition of DIPG glioma cells, dose response, cell-based, SU-DIPG-IV, MIPE4.0, CellTiter-Glo, qHTS (AID 1347063; cut-off not given, nearly all actives have AC50 up to about 30 µM;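 also: compound exposure lasted 48 hours before the viability readout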). The settings on record: SU-DIPG-IV viability, CellTiter-Glo ATP luminescence. Background: ATP-based viability assays read luminescence as a measure of living cells.
A short description of experiment [11]: viability loss in pontine glioma line – cell-based, SU-DIPG-XXV, MIPE5.0, CellTiter-Glo, qHTS, dose response (AID 1347065; cut-off not given, nearly all actives have AC50 up to about 26 µM;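 also: cells exposed to compound for 48 hours before ATP readout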). The settings on record: CellTiter-Glo ATP luminescence.
Experiment [12] can be described thus: SU-DIPG-VI glioma cell viability, MIPE4.0 library, CellTiter-Glo luminescence, qHTS (AID 1347066; cut-off not given, nearly all actives have AC50 up to about 30 µM;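 also: cells exposed to compound for 48 hours before readout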). The conditions noted are these: CellTiter-Glo ATP luminescence.
Experiment [13] is described as follows: JHH-DIPG-1 glioma cell viability, MIPE5.0 library, CellTiter-Glo luminescence, qHTS (AID 1347067; cut-off not given, nearly all actives have AC50 up to about 26 µM;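 also: cells exposed to compound for 48 hours before readout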). The conditions noted are these: JHH-DIPG-1 glioma viability, CellTiter-Glo ATP luminescence.
Experiment [14] is described as follows: SU-DIPG-XXV glioma cell viability, MIPE5.0 library, qHTS (AID 1347068; cut-off not given, nearly all actives have IC50 up to about 30 µM;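 also: cells exposed to compound for 48 hours before viability readout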).
Experiment [15] in a line: sensitizers of A549 cells to miR-34 induction, primary screen, imaging, A549 dox-inducible miR-34, nuclei and caspase counts (AID 1347080;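 active = compounds whose cell count with miR-34 switched on is under 0.7 times the count with it off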). The settings on record: A549 miR-34 inducible, Hoechst nuclei count, 48 h.
Experiment [16] in a line: modifiers of HSF1 nuclear foci, imaging, Selleck Cancer Library (AID 1347162; in the data active = plate-normalised HSF1 focus index below about 0.46). The settings on record: human cells, at 10 µM; SSMD: measured here: HSF1 foci SSMD mean; cell count: measured here: cell number; plate-normalised HSF1 focus index: stronger effect = lower value.
The nature of experiment [17]: phospholipid biosynthesis inhibitors in animal cells, primary screen, cell-based, LOPAC library, screen 4 (AID 1347384). The settings on record: phospholipid biosynthesis inhibition screen, at 10 µM.
Experiment [18] in a line: viability rescue of complex I mutant cybrids, primary screen, cell-based, galactose medium, ATP luminescence (AID 1645843;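 active = z-score of at least 1.8 in each of two replicates, scored against plate mean and spread of sample wells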;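 also: positive z means more ATP and so rescue of galactose-driven cybrid death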). The settings on record: complex I mutant cybrid cells, 72 h, stronger effect = higher value.

In general, inhibition refers to the drop in the measured response relative to a control, in per cent. Broadly, the AC50 is the concentration at which the activity in the assay is half-maximal. By IC50 is commonly meant the point on the concentration scale where inhibition reaches its midpoint.

Inconclusive results are not listed. For some of these results: Results with a measured potency or affinity are listed apart. Active and inactive are the calls of the source. Unless noted, no rule for the calls is given here.

Calcium-dependent protein kinase 4 (Plasmodium falciparum (isolate 3D7)), sequence (Q8IBS5 whole entry, looked up): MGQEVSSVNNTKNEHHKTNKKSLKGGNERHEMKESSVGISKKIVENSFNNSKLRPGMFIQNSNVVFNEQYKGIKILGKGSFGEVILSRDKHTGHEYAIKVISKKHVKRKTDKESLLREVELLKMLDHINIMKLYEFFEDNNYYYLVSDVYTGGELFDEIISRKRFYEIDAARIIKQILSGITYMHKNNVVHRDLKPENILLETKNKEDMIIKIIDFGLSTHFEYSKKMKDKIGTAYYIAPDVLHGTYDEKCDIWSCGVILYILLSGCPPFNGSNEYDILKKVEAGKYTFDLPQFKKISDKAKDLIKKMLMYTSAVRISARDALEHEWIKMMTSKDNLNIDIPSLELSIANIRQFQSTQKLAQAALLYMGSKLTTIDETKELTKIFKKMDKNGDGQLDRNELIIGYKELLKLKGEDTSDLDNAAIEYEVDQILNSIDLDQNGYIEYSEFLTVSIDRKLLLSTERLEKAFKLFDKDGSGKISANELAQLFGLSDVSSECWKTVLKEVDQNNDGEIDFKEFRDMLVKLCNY
Protein kinase 7 (PK7), Plasmodium falciparum 3D7 (PF3D7_0213400), sequence (Q7YTF7 1-343): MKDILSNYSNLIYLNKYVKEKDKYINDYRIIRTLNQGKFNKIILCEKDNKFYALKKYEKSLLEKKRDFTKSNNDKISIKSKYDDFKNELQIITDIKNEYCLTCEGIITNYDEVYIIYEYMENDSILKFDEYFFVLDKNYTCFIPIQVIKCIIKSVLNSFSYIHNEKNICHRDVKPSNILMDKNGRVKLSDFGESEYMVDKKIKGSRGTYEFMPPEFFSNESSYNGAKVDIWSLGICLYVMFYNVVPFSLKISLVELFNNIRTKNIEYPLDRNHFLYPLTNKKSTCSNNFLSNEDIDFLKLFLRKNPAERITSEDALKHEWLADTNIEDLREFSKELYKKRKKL
L-lactate dehydrogenase (Plasmodium falciparum (isolate CDC / Honduras)), sequence (Q27743 whole entry, looked up): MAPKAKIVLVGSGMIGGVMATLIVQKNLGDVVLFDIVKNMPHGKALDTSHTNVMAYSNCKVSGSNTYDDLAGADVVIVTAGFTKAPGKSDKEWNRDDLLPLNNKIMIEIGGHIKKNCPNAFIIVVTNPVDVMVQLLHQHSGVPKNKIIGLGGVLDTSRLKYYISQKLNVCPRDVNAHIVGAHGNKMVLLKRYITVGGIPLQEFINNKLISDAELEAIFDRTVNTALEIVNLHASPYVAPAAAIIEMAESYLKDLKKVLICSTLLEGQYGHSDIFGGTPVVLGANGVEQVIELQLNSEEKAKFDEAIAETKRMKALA
Plasmodium falciparum protein kinase 6 (PK6, PF3D7_1337100), sequence (Q8IDW1 1-305): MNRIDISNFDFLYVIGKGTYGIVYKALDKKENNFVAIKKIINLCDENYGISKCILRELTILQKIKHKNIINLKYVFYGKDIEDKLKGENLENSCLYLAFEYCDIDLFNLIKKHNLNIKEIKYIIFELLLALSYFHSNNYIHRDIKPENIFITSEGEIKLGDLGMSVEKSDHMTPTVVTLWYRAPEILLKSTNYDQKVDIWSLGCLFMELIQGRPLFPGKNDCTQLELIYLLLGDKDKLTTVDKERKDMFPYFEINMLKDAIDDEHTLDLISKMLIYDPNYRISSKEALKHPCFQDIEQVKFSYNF

For `Cc1cc(Nc2ncc(Cl)c(Nc3ccccc3C(N)=O)n2)n[nH]1`, the growth inhibition in experiment [1] is 96% (active); in experiment [4], 98% (active). For the same molecule, the inhibition was 70% (active) in experiment [2] and -1% (inactive) in [3]. Moreover, the outcome in [5] and in experiment [6] was inactive.
Turning to `O=C(Nc1cccc(-c2nn3ncccc3c2-c2ccnc(Nc3cccc(-c4cnco4)c3)n2)c1)c1c(F)cccc1F`, the growth inhibition in [1] is 98% (active); in experiment [4], 97% (active). Also, the inhibition in experiment [2] was 96% (active); in [3], 2% (inactive). The outcome in experiment [7] and in experiment [5] was inactive.
For the molecule `Cc1csc(-c2ncc(OC[C@@H](N)Cc3ccccc3)cc2-c2ccc3n[nH]c(C)c3c2)c1`, the growth inhibition is 35% (inactive) in experiment [1] and 98% (active) in [4]. In addition, the figures for the inhibition in experiment [2] and in experiment [3] were 48% (inactive) and 4% (inactive), respectively. Also, the result in [7] and in experiment [5] was inactive.
For the molecule `CNC(=O)c1ccccc1Nc1nc(Nc2ccc(N3CCOCC3)cc2)ncc1Cl`, the growth inhibition in experiment [1] and in experiment [4] was 97% (active) throughout. Moreover, the inhibition in experiment [2] is 75% (active); in [3], -3% (inactive). Moreover, the outcome in [5] and in experiment [6] was inactive.
`COc1ccc(Nc2ncc(Cl)c(Nc3cccnc3C(N)=O)n2)cc1N1CCN(C)CC1`: the growth inhibition was 97% (active) in experiment [1] and 95% (active) in [4]. Further, the inhibition in experiment [2] was 77% (active); in experiment [3], 6% (inactive). Further, the outcome in experiment [5] and in experiment [6] was inactive.
With `OC1CCC(Nc2ccc3ncc(-c4ccc(Cl)cc4)n3n2)CC1` (stereo not drawn), the growth inhibition in experiment [1] was 98% (active); in [4], 97% (active). The inhibition in experiment [2] is 57% (active); in experiment [3], 0% (inactive). Also, the outcome in experiment [7] and in experiment [6] was inactive.
Turning to `O=C(Nc1cccc(-c2nn3ccccc3c2-c2ccnc(Nc3ccc(C(=O)N4CCOCC4)cc3)n2)c1)c1c(F)cccc1F`, the values for the growth inhibition in [1] and in experiment [4] were 97% (active) and 99% (active), respectively. Besides, the inhibition is 72% (active) in [2] and 4% (inactive) in experiment [3]. Moreover, the result in [7] and in experiment [5] was inactive.
Turning to `COc1ccc(Nc2ncc(OC)c(Nc3ccccc3C(N)=O)n2)cc1N1CCN(C)CC1`, the values for the growth inhibition in [1] and in experiment [4] were 96% (active) and 100% (active), respectively. The values for the inhibition in experiment [2] and in experiment [3] were 63% (active) and 0% (inactive), respectively. Besides, the result in [5] and in experiment [6] was inactive.
As for `CCn1c(-c2nonc2N)nc2c(-c3cccc(NC(=O)Nc4ccccc4Cl)c3)ncc(OCCCN)c21`, the growth inhibition in experiment [1] was 74% (active); in experiment [4], 99% (active). Also, the inhibition was 2% (inactive) in [2] and -4% (inactive) in experiment [3]. Besides, the outcome in [7] and in experiment [5] was inactive.
In the case of `CN(C)Cc1cccc(-c2cc3c(-c4cnn(C)c4)c(Cl)cnc3[nH]2)c1`, the growth inhibition in experiment [1] is 21% (inactive); in [4] it was 96% (active). Also, the inhibition is 75% (active) in experiment [2] and -5% (inactive) in experiment [3]. Also, the outcome in [5] and in experiment [6] was inactive.
Turning to `CCn1c(-c2nonc2N)nc2c(-c3cccc(NC(=O)Nc4ccccc4OC)c3)ncc(OCCCN)c21`, the growth inhibition is 58% (active) in experiment [1] and 92% (active) in experiment [4]. For the same molecule, the inhibition in experiment [2] is 84% (active); in experiment [3], -2% (inactive). Further, the outcome in [7] and in [5] was inactive.
Turning to `NCCNS(=O)(=O)c1ccc(-c2ccnc3[nH]c(-c4ccncc4)cc23)cc1`, the figures for the growth inhibition in experiment [1] and in experiment [4] were 95% (active) and 96% (active), respectively. Also, the inhibition in [2] is -10% (inactive); in experiment [3], 3% (inactive). Besides, the outcome in [5] and in [6] was inactive.
Consider `CS(=O)(=O)Cc1ccc(Nc2nccc(N3CCCc4cc(NC(=O)Nc5cccc(C(F)(F)F)c5)ccc43)n2)cc1`, for which the growth inhibition was 99% (active) in [1] and 102% (active) in experiment [4]. Also, the inhibition in [2] is 46% (inactive); in [3] it was -4% (inactive). Further, the result in [5] and in experiment [6] was inactive.
With `CC(c1cccc(Nc2nccc(-c3c(-c4cccc(NC(=O)c5c(F)cccc5F)c4)nn4ccccc34)n2)c1)S(C)(=O)=O` (stereo not drawn), the growth inhibition in [1] is 99% (active); in experiment [4], 98% (active). In addition, the values for the inhibition in [2] and in [3] were 76% (active) and -6% (inactive), respectively. Moreover, the outcome in [7] and in experiment [5] was inactive.
Regarding `CNC(=O)c1ccccc1Nc1nc(Nc2cccc(CS(C)(=O)=O)c2)ncc1C`, the growth inhibition in experiment [1] was 95% (active); in experiment [4], 97% (active). The inhibition was 74% (active) in [2] and -4% (inactive) in experiment [3]. Further, the outcome in experiment [5] and in [6] was inactive.
Consider `CCn1c(-c2nonc2N)nc2c(-c3cccc(NC(=O)NC45CC6CC(CC(C6)C4)C5)c3)ncc(OCCCN)c21`, for which the growth inhibition is 63% (active) in [1] and 94% (active) in [4]. Further, the inhibition in experiment [2] was 100% (active); in experiment [3], -2% (inactive). For the same molecule, the result in experiment [7] and in experiment [5] was inactive.
`O=C(Nc1cccc(-c2nn3ccccc3c2-c2ccnc(Nc3cccc(-c4cnco4)c3)n2)c1)C1CCCCC1`: the growth inhibition is 99% (active) in experiment [1] and 95% (active) in [4]. Further, the results for the inhibition in experiment [2] and in experiment [3] were 71% (active) and -4% (inactive), respectively. Moreover, the result in experiment [7] and in [5] was inactive.
`NS(=O)(=O)c1cccc(Nc2nc(N[C@@H]3CCNC3)nc3cc[nH]c(=O)c23)c1`: the results for the growth inhibition in [1] and in experiment [4] were 98% (active) and 99% (active), respectively. Moreover, the inhibition in experiment [2] was 7% (inactive); in experiment [3], 0% (inactive). The result in experiment [7] and in experiment [5] was inactive.
Consider `Cc1ccc(Nc2ccnc(Nc3ccc4c(c3)CS(=O)(=O)C4)n2)cc1O`, for which the growth inhibition in experiment [1] is 76% (active); in experiment [4] it was 102% (active). Also, the inhibition was 82% (active) in experiment [2] and 5% (inactive) in [3]. Moreover, the result in [5] and in experiment [6] was inactive.
Consider `Cc1cccc(Nc2nc(N[C@@H]3CCCNC3)nc3cc[nH]c(=O)c23)c1`, for which the growth inhibition in experiment [1] was 98% (active); in [4], 99% (active). Further, the inhibition in [2] was 55% (active); in experiment [3] it was 1% (inactive). For the same molecule, the result in experiment [7] and in experiment [5] was inactive.
On to `NCC(NC(=O)c1ccc(-c2c[nH]c3ncccc23)s1)c1ccccc1` (stereo not drawn), for which the values for the growth inhibition in [1] and in experiment [4] were 87% (active) and 95% (active), respectively. Moreover, the inhibition in experiment [2] was 52% (active); in [3], 0% (inactive). For the same molecule, the result in experiment [7] and in experiment [5] was inactive.
In the case of `CCN(CC)CCOc1ccc(Nc2ncc3cc(-c4c(Cl)cccc4Cl)c(=O)n(C)c3n2)cc1`, the results for the growth inhibition in [1] and in [4] were 91% (active) and 90% (active), respectively. Besides, the inhibition in experiment [2] is 72% (active); in experiment [3], 1% (inactive). Further, the result in [5], in experiment [6] and in [17] was inactive. Besides, the AC50 was 0.417 µM (active) in [8]; 2.96 µM (active) in experiment [9]; 4.18 µM (active) in experiment [10]; 1.86 µM (active) in [11]; 20.9 µM (active) in experiment [12]; 4.68 µM (active) in experiment [13]. The half-inhibitory concentration (IC50) in experiment [14] was 2.95 µM (active). Moreover, the fold change in experiment [15] (stronger effect = lower value, cell number ratio, induced over uninduced) is 1.1 (inactive); in [15] (measured here: relative caspase fold change +Dox/-Dox), 0.543. Further, the cell count in [15] (measured here: total cells with miR-34 induction, stronger effect = lower value) was found to be 761; in experiment [15] (measured here: total cells without miR-34 induction), 694; in experiment [16], 5360. In addition, in [16], the SSMD was -11.2. Moreover, the plate-normalised HSF1 focus index in experiment [16] was 0.335 (inactive). For the same molecule, the z-score in [18] was -1.38 (inactive).
